Tb PFK inh-1: qHTS Assay to Find Inhibitors of T. brucei phosphofructokinase; ATP-dependent 6-phosphofructokinase (Trypanosoma brucei brucei), O15648; T. brucei PFK, ADP-Glo luminescence; Potency, µM (titrated, usually from 57.5 µM), without a hit: at the top dose activity, negative = inhibition, most hits filed as inhibitors; hit rate 0.17% among 330,000; AID 485367, 2010;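 also: potency is read from the fitted curve at half-maximal effect; 0% = uninhibited 1x PFK enzyme wells and -100% = no-enzyme wells; nearly all actives have a fitted effect of over 60% in size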
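PFK 1.25 nM, F6P 0.5 mM, ATP 0.1 mM, 0.1 M TEA pH 8.0, 5 mM MgCl2, 0.01% Tween20, 0.1% BSA; 45 min RT. ADP-Glo readout. qHTS titration up to 57 uM; curves fitted, compounds curve-classed.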
IL2 activator: qHTS of IL-2 Activators | IL-2 activation reporter assay, cell-based qHTS; stimulated with anti-CD3/CD4/CD28 beads; in transgenic mouse T cells | activation, % (series mostly up to about 46 µM) | hit rate 0.065% among 360,000 | AID 652025, 2013; in the data active = activation above about 50%; inconclusive = mostly about 30% to 49%; also: 0% is about no effect
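Screening format: compound pinned onto unstimulated transgenic mouse T cells, 60 min incubation, then anti-CD3/anti-CD4/anti-CD28 bead stimulation for 18 hours at 37 degrees C, followed by EGFP and DsRed detection.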
PKM2 activator: qHTS Assay for Activators of Human Muscle isoform 2 Pyruvate Kinase; Pyruvate kinase PKM (Homo sapiens), P14618; hit rate 0.34% among 260,000; Potency, µM (series often up to 57.5 µM), for the others: top-dose activation, most hits filed as activators; purified PKM2, Kinase-Glo ATP luminescence, activation; response scale: 0% is enzyme alone, no compound; also: potency is read from the fitted curve at half-maximal effect; % is scaled to controls: 0 for no effect and ±100 for the full control effect; nearly all actives have a fitted effect of over 55% in size
Target sequence (P14618 whole entry, looked up, canonical isoform): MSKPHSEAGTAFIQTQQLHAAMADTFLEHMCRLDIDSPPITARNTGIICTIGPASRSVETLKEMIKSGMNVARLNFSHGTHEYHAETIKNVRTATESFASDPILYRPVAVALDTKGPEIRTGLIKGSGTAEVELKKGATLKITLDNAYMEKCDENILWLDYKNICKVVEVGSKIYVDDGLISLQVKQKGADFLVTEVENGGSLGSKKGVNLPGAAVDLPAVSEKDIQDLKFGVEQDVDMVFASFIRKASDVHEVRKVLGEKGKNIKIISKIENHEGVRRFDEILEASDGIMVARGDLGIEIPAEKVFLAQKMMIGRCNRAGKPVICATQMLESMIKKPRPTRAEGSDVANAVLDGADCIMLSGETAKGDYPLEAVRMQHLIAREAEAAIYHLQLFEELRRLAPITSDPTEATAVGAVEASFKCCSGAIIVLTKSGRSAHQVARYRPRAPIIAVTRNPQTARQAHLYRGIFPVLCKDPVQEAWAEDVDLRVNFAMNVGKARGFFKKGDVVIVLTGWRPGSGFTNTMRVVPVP
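Purified hPK-M2 (>95% pure) converted ADP (0.1 mM final) to ATP with 0.5 mM PEP in 50 mM imidazole pH7.2, KCl, MgCl2, Tween 20, BSA; 1 h at room temperature. ATP detected by Kinase-Glo luminescence.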
TCR act: Activators of T cell receptors: qHTS campaign; primary human leukocytes, anti-CD3, IL-2 HTRF, 48 h; 330,000 tested, under 10 active; AID 504894, 2011; Potency, µM (doses to about 9.22 µM), inactives show top-dose activation of IL-2 secretion, hits mostly activators; also: % of control where 0% means no effect
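48 hr co-incubation of compounds, a-CD3 beads and primary human leukocytes; IL-2 quantified homogeneously by HTRF with anti-IL-2 K and d2 conjugates.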
AT treatment: qHTS Assay for Identifying a Potential Treatment of Ataxia-Telangiectasia | hit rate 0.19% among 320,000 | Potency, µM (highest dose often 57.5 µM), for inactives: at the top dose activation, actives largely listed as activators | F2112 A-T fibroblasts, KAP-1 phosphorylation AlphaLISA; neocarzinostatin DNA damage 30 min before lysis; also: potency is read from the fitted curve at half-maximal effect; % of control where 0% means no effect; nearly all actives have a fitted effect of over 45% in size
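hTERT-immortalized A-T patient fibroblasts (F2112), 500 cells/well in OPTI-MEM, 1% FBS, got compounds for 60 min, then NCS for 30 min at 37C. Lysates were then assayed for phospho-KAP-1 by AlphaLISA (anti-pKAP1 donor, anti-KAP1 acceptor beads), 6 hr at 25C.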
Integrin act MD: qHTS for Activators of Integrin-Mediated Alleviation for Muscular Dystrophy; Potency, µM (top dose mostly 38.3 µM), without a hit: at the top dose activation, most hits filed as activators; alpha7betagal myoblasts, beta-gal FDG fluorescence, 48 h; hit rate 0.064% among 350,000;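 also: potency is read from the fitted curve at half-maximal effect; 100% = response of the positive control SU9516; nearly all actives have a fitted effect of over 60% in size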
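alpha7betagal+/- myoblasts (passage 13, 250/well) treated 48 h at 37C with compounds at 1:260 dilution of DMSO stock. Lysed, then beta-galactosidase activity read as FDG fluorescence (ex 480/em 540) after 30 min, with pre-read for autofluorescence.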
TbPFK ATP: Tb PFK orthogonal confirmatory assay using ATP depletion (Kinase-Glo Plus) as an alternative measure of Tb PFK activity: Hit Validation; Potency, µM (highest dose often 57.5 µM), for inactives: top-dose inhibition; AID 504636, 2011; shares compounds with Tb PFK inh-1; hit rate 47% among 1,100; Tb PFK enzyme, ATP depletion, Kinase-Glo Plus luminescence; calls by dose curve; also: potency is read from the fitted curve at half-maximal effect; nearly all actives have a fitted effect of over 60% in size
Tb PFK inh-2: Inhibitors of T. brucei phosphofructokinase: Hit Validation | shares compounds with Tb PFK inh-1 | purified T. brucei PFK, ADP-Glo luminescence, 45 min | Potency, µM (doses to about 57.5 µM), for the others: top-dose activity change, negative = inhibition, hits mostly inhibitors | hit rate 41% among 1,100;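 also: potency is read from the fitted curve at half-maximal effect; plate controls were full PFK enzyme control for no effect and no enzyme control for full effect; nearly all actives have a fitted effect of over 60% in size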
* marks the source's active call; other numbers are inactive results; ? = inconclusive; / = no result shown; [ ] = another dose, or the depositor's remark. Most compounds without a hit are left out; they make up all but 0.69% or so of the library. Unless noted, calls follow the shape of the dose curve; as a rule, active = well fitted curve in the direction sought with a large enough effect; inconclusive = small, poorly fitted or top-dose-only effect, or another doubt; inactive = no such curve, though single readings can be large; an effect the other way counts as inactive or inconclusive.

SMILES	Tb PFK inh-1	IL2 activator	PKM2 activator	TCR act	AT treatment	Integrin act MD	TbPFK ATP	Tb PFK inh-2
O=[N+]([O-])c1ccc(NC(=S)NCc2ccc(F)cc2)cc1	?	-0.5	0.0%	3.2%	1.1%	-66.2%	19µM*	?
[N-]=[N+]=NCCN1CCC(O)CCC1=O (stereo unspecified)	1.5%	0.0	1.2%	-1.5%	-8.1%	-19.0%	/	/
CCOc1cc(/C=C\[N+](=O)[O-])ccc1OCC(=O)N1CCOCC1	?	-5.9	/	-2.8%	7.8%	-62.5%	-33.6%	?
Cc1ccc(C(=O)Nc2cccc([N+](=O)[O-])c2)cc1S(=O)(=O)Nc1cccc(C(=O)O)c1	19µM*	-0.5	-0.4%	4.8%	0.0%	11.3%	7.57µM*	19µM*
NS(=O)(=O)c1ccc(NC(=S)NCc2ccc(Cl)cc2)cc1	12µM*	-0.2	2.0%	-3.4%	5.1%	-6.4%	2.69µM*	5.36µM*
CN1CCN(C(=O)c2sc(=S)n(-c3ccccc3)c2N)CC1	10.7µM*	-1.4	-13.4%	1.5%	-3.2%	0.2%	3.79µM*	5.36µM*
COC(=O)C1=C(c2ccc(Cl)c(C(F)(F)F)c2)C[C@@H]2CC[C@H]1N2C(=O)N1CCC(C)CC1	9.2%	-0.6	/	-2.5%	34.0%	30.2%	/	/
NS(=O)(=O)c1ccc(NC(=O)CSc2ccccc2)cc1	15.1µM*	-1.5	0.2%	-2.3%	1.9%	-0.6%	23.9µM*	30.1µM*
O=C(Nc1ccc(S(=O)(=O)NC2=NCCCCC2)cc1)c1ccc(Cl)c([N+](=O)[O-])c1	?	-0.2	/	-5.0%	-7.6%	-45.3%	13.5µM*	?
O=c1c2ccccc2nc(-c2ccccc2Cl)n1-c1cccc(O)c1	-5.0%	-1.5	/	16.5%	-8.4%	?	/	/
O=P1(c2ccccc2)Nc2ccccc2N1c1ccccc1 (stereo unspecified)	/	-1.0	/	1.8%	/	-17.6%	/	/
